The structures appear in SMILES notation. Results filed as inconclusive are left out. Activity calls are given as the source filed them. Unless noted, calls follow the shape of the dose curve; as a rule, active = well fitted curve in the direction sought with a large enough effect; inconclusive = small, poorly fitted or top-dose-only effect, or another doubt; inactive = no such curve, though single readings can be large; an effect the other way counts as inactive or inconclusive.

Potency and outcome data for 8 compounds are collected here from PubChem BioAssay (NCATS).

A short description of test [1]: qHTS for ATAD5 Antagonist screened against the NCATS CANVASS Library (AID 1347370). The procedure, abridged: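 HEK293T cells with a stably integrated ATAD5-controlled luciferase reporter were exposed to compounds (11-pt) alongside 10 uM 5-fluorouridine as ATAD5 stabilizer for 16hr at 37C. Viability was read by CellTiter-Fluor fluorescence, then ATAD5 by luminescence.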

A short description of test [2]: J3T Cancer Cell Toxicity qHTS against the NCATS CANVASS Library (AID 1347371). The essentials:
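Viability of the J3T glioma line from dog is scored by ATP luminescence after a 72 hr incubation with natural products.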
For orientation: Quantitative high-throughput screening tests each substance at several concentrations.

The target in test [3] is Nuclear receptor subfamily 1 group I member 3 (Homo sapiens) (UniProt Q14994). Nature of the test: qHTS for Constitutive Androstane Receptor (CAR) Antagonist screened against the NCATS CANVASS Library (AID 1347372). The essentials: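 HepG2-CYP2B6-hCAR double-stable cells plated, 4hr attach; cpd pin-transferred; CITCO 50 nM final; 24hr 37C/5% CO2; CellTiter-Fluor 1hr (fluorescence), then ONE-Glo luminescence.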

Test [4] shares this target. Nature of the test: qHTS for Constitutive Androstane Receptor (CAR) Agonist screened against the NCATS CANVASS Library (AID 1347373). The procedure, abridged:
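CAR agonism is scored as CYP2B6-promoter luciferase induction in a double-stable transfected HepG2 line, where 1.5uM PK11195 is included in each well. Compounds were tested over a 24hr exposure.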

Test [5] can be described thus: 10-beta competent E. coli microbial cell viability qHTS against the NCATS CANVASS Library (AID 1347376). The procedure, abridged:
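Cytotoxicity toward competent E. coli is scored from cellular ATP content via BacTiter-Glo luminescence following overnight compound exposure at 37C, 5% CO2.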

A short description of test [6]: qHTS for H2AX Agonists against the NCATS CANVASS Library (AID 1347378). The essentials:
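Phospho-H2AX (S139) in CHO-K1 lysates measured by HTRF, reported as 665/615 nm emission ratio after 24 hr antibody incubation at room temperature. Cells were first treated with a compound series for 3 hr at 37C (0.76% DMSO final).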

Test [7] is described as follows: Inflammasome Signaling qHTS Counterscreen: IL-1-beta AlphaLISA counterscreen against the NCATS CANVASS Library (AID 1347381). The essentials:
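To flag interference with the AlphaLISA read-out, a known amount of purified IL-1-beta (4 pg) replaced cell supernatant. Detection used anti-IL-1-beta acceptor beads, biotinylated antibody and streptavidin donor beads at room temperature.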

The nature of test [8]: Cytotoxicity qHTS for assessment of Hepg2 cells membrane integrity screened against the NCATS CANVASS Library (AID 1347387). The essentials: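 Fluorescence proportional to lysed-cell number, from LDH leaking out of HepG2 cells exposed 5 hr at 37C to 0.59 nM - 46 uM compound (11-point qHTS), is measured after 10 min with CytoTox-ONE.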
A short description of test [9]: qHTS assay for small molecule disruptors of mitochondrial membrane potential screened against the NCATS CANVASS Library (AID 1347389). The procedure, abridged:
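Compounds tested in 11-point qHTS series on HepG2 cells for 1 hr; membrane-potential dye added for 30 min at 37C. Lower red-to-green ratio indicates loss of potential.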

Test [10] in a line: qHTS for activators of Nrf2/ARE signaling pathway screened against the NCATS CANVASS Library (AID 1347391). The essentials: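 Cells carrying an ARE-driven beta-lactamase reporter (HepG2 background) are dosed for 16 h, then stained with CCF4. Cell viability in the same wells is measured by CellTiter-Glo luminescence.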
A short description of test [11]: qHTS for activators of dead-cell proteases activity screened against the NCATS CANVASS Library (AID 1347392). The procedure, abridged: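 Compounds are pin-transferred onto attached HepG2 cells, giving 11 final concentrations. After 5 h at 37C, AAF-aminoluciferin reagent is added and luminescence is recorded at room temperature.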
Test [12] in a line: qHTS for inhibitors of Wild type Zika virus screened against the NCATS CANVASS Library (AID 1347396). The essentials:
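Vero 766 cells, 1000/well, o/n attach; cpds pin-transferred (11-pt qHTS); WT Zika added; 72 h, 37C, 5% CO2; CellTiter Glo lumi. Uninfected + vehicle = 100% inhibition.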

Test [13] has as its target Endonuclease 4 (Escherichia coli (strain K12)) (UniProt P0A6C1). Nature of the test: Counterscreen for APE1 Inhibitors: qHTS Validation Assay for Inhibitors of Endonuclease IV (AID 1708). The procedure, abridged: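 Enzymatic AP-site incision assay using a double-stranded THF substrate labelled with TAMRA and BHQ-2; released fluorescence signals activity. Enzyme 2 nM, substrate 50 nM, 15 min compound preincubation.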
In general terms: A counterscreen serves to expose hits that act by an unwanted route or on another target.

Test [14] is described as follows: qHTS for differential inhibitors of proliferation of Plasmodium falciparum line 3D7 (AID 1876).
A short description of test [15]: qHTS for differential inhibitors of proliferation of Plasmodium falciparum line D10 (AID 1877).
Test [16] can be described thus: qHTS for differential inhibitors of proliferation of Plasmodium falciparum line HB3 (AID 1886). To be noted: Potency: Plasmodium falciparum HB3 proliferation inhibition.
Test [17] addresses M-phase phosphoprotein 8 (Homo sapiens) (UniProt Q99549). Nature of the test: qHTS Validation Assay for Inhibitors for MPP8 Chromodomain Interactions with Methylated Histone Tails (AID 488949). The essentials: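 AlphaScreen proximity signal from streptavidin donor and Ni-chelate acceptor beads (10 ug/mL each) reported binding of MPP8 to trimethyl-K9 H3(1-18) peptide, both at 50 nM. The complex formed 30 min before a 30 min compound exposure at room temperature, in PBS pH 7.4.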

For test [18], the target named is Voltage-gated inwardly rectifying potassium channel KCNH2 (Homo sapiens) (UniProt Q12809). Nature of the test: qHTS Assay for Small Molecule Inhibitors of the Human hERG Channel Activity (AID 588834). The procedure, abridged:
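Kinetic FDSS fluorescence; U2OS + hERG BacMam (~100 virus particles/cell); FluxOR Tl+ flux; ~10 min cpd; AC50 (Hill).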

In test [19] the target is Peroxisome proliferator-activated receptor delta (Homo sapiens) (UniProt Q03181). Nature of the test: qHTS assay for small molecule agonists of peroxisome proliferator-activated receptor delta signaling (AID 588534; calls by dose curve). The essentials: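 Reporter cells were plated and held 5 hrs at 37 C before compounds were added. After 18 hrs at 37 C, CCF4 dye was loaded for 2 hrs at RT and fluorescence measured.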

The target of test [20] is Estrogen receptor (Homo sapiens) (UniProt P03372). Nature of the test: qHTS assay for small molecule antagonists of estrogen receptor alpha signaling (AID 588513; active = well fitted curve in the direction sought with a large enough effect in the signal ratio, with a control signal flat, not every such curve was filed as active; the % refers to the signal ratio). The essentials:
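Antagonist mode: inhibition of 0.5 nM 17-beta-estradiol-driven beta-lactamase reporter in HEK 293 ER-alpha-UAS-bla cells, 18 h at 37C, CCF4 readout after 2 h at RT. Normalised to estradiol and DMSO; titration fitted to Hill.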

Sequence of Estrogen receptor (Homo sapiens) (P03372 whole entry, looked up): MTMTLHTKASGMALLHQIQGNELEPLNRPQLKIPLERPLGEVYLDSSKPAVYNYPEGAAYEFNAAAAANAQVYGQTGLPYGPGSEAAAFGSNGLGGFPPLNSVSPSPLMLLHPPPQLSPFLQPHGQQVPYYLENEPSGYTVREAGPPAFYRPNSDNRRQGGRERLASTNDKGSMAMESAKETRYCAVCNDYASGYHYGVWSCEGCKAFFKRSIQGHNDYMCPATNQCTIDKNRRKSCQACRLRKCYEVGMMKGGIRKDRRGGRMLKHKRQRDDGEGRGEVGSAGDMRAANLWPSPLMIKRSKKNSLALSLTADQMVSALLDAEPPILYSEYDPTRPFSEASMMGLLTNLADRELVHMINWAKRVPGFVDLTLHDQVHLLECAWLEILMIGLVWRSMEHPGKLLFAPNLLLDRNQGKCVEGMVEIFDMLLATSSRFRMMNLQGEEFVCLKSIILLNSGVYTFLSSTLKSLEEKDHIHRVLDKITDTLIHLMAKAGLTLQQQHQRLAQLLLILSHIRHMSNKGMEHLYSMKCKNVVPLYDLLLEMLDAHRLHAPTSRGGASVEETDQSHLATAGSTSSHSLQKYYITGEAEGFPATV
Sequence of Nuclear receptor subfamily 1 group I member 3 (Homo sapiens) (Q14994 whole entry, looked up): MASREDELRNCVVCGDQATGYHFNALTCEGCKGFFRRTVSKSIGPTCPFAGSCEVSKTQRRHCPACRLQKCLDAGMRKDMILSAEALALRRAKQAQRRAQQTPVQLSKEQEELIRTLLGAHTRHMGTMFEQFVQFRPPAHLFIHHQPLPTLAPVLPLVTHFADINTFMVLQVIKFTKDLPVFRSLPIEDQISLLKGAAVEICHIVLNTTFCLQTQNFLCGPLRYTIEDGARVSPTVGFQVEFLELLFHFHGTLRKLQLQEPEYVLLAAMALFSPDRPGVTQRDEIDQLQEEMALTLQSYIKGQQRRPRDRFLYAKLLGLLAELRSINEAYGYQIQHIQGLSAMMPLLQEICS
Sequence of Peroxisome proliferator-activated receptor delta (Homo sapiens) (Q03181 whole entry, looked up): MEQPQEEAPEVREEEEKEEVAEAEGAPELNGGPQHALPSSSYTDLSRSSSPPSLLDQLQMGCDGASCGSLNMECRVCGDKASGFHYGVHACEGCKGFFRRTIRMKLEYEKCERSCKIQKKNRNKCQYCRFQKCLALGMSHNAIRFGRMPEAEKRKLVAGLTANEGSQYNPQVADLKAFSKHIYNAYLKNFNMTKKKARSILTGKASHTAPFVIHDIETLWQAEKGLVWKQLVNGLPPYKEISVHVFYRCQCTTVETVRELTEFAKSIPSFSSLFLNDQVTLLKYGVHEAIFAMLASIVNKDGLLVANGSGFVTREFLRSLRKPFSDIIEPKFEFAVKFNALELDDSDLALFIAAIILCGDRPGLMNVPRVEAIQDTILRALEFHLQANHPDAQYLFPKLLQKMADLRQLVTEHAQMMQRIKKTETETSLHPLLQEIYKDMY
Sequence of M-phase phosphoprotein 8 (Homo sapiens) (Q99549 whole entry, looked up): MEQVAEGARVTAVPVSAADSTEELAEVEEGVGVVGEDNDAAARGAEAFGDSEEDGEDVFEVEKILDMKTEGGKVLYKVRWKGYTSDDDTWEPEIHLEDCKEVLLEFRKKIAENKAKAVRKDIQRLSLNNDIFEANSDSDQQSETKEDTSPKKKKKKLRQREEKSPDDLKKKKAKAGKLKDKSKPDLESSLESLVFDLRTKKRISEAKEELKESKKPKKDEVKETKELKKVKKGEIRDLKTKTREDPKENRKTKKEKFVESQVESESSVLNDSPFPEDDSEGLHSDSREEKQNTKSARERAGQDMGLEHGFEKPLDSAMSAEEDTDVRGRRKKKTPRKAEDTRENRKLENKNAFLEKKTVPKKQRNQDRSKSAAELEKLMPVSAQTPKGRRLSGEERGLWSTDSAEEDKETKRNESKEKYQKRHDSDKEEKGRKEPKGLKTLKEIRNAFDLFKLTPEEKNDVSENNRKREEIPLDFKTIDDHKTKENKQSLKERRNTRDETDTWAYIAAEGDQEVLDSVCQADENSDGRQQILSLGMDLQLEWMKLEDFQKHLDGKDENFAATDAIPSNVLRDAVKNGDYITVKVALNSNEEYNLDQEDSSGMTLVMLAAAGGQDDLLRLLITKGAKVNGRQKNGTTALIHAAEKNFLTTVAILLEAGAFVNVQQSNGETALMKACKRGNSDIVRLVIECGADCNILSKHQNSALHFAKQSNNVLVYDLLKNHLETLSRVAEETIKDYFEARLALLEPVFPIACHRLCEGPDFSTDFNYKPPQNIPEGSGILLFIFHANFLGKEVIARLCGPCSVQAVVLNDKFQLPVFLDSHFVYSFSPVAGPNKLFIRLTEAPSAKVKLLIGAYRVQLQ
Sequence of Voltage-gated inwardly rectifying potassium channel KCNH2 (Homo sapiens) (Q12809 whole entry, looked up): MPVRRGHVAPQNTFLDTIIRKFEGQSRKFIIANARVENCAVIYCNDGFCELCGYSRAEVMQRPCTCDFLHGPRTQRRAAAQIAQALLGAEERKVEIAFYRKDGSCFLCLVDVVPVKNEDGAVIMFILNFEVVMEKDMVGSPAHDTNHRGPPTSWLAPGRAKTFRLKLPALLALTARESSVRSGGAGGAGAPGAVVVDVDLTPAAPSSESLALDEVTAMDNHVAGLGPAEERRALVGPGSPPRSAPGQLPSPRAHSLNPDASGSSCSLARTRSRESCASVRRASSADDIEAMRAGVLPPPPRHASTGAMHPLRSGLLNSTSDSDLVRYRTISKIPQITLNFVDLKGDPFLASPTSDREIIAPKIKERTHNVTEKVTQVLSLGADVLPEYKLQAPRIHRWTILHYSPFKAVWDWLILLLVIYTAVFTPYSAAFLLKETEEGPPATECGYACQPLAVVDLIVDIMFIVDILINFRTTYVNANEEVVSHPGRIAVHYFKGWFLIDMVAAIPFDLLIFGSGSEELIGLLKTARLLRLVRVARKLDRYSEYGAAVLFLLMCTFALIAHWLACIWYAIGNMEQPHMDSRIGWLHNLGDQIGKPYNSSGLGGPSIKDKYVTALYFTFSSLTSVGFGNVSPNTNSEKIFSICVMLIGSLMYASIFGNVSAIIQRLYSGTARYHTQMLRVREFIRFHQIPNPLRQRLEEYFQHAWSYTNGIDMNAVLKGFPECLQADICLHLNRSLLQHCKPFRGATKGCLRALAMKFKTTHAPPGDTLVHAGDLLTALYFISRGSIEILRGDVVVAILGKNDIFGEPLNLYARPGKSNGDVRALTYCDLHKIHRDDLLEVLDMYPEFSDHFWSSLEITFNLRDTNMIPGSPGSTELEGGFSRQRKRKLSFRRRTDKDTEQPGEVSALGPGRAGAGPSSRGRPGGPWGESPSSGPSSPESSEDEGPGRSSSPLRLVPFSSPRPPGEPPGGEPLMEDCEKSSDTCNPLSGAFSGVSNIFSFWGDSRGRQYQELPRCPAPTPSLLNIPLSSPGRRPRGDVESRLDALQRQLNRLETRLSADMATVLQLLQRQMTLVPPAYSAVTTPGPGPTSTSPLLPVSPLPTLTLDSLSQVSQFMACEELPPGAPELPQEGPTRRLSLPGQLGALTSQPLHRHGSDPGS

In the case of `CN(C)Cc1c[nH]c2ccccc12`, the Potency entry in test [1], in [2], in test [3], in test [6], in test [9] and in test [10] was “inactive” each time. Moreover, the Potency entry in test [11] and in [12] was “inactive” in each case. For the same compound, the call in test [4], in [5], in test [7] and in test [8] was inactive.
Regarding `NCCc1ccccc1`, the Potency result in [1], in test [2], in [3], in [6], in test [9] and in test [10] was “inactive” throughout. The Potency result in [11] and in test [12] was “inactive” in each case. For the same compound, the call in [4], in test [5], in test [7] and in [8] was inactive.
Turning to `CC(=O)OCC1=C(C(=O)[O-])N2C(=O)[C@@H](NC(=O)CCC[C@@H](N)C(=O)[O-])[C@H]2SC1.[Zn+2]`, the compound was classed as inactive in test [13]. For the same compound, the Potency entry in test [14], in test [15], in test [16] and in test [18] was “inactive” in each case. The Potency in test [17] was 44.7 µM (active).
In the case of `CN[C@H](CC(C)C)C(=O)N[C@H]1C(=O)N[C@@H](CC(N)=O)C(=O)N[C@H]2C(=O)N[C@H]3C(=O)N[C@H](C(=O)N[C@H](C(=O)O)c4cc(O)cc(O)c4-c4cc3ccc4O)[C@H](O)c3ccc(c(Cl)c3)Oc3cc2cc(c3O[C@@H]2O[C@H](CO)[C@@H](O)[C@H](O)[C@H]2O[C@H]2C[C@](C)(N)[C@H](O)[C@H](C)O2)Oc2ccc(cc2Cl)[C@H]1O`, in test [13], the outcome was inactive.
Turning to `CCCCCCCCCC(=O)O`, the Potency result in test [19] was “inactive”.
As to `Cc1ccccc1O`, the Potency entry in [20], in test [19] and in test [18] was “inactive” throughout.
`CC(=O)[C@H]1CC[C@H]2[C@@H]3CCC4=CC(=O)CC[C@]4(C)[C@H]3CC[C@]12C`: the Potency in [14] was 11.2 µM (active); in test [15], 12.6 µM (active); in [16] it was 8.91 µM (active). Besides, the Potency result in [20] is “inactive”.
Turning to `CC(C)COC(=O)OCN1C(=O)CN(CCN2CC(=O)N(COC(=O)OCC(C)C)C(=O)C2)CC1=O`, the Potency entry in test [17] was “inactive”.
